ERb SRC1 inh = ER-beta (human) coactivator binding inhibition | 1.3% of 86,000 active | AID 633 | Q92731 | inhibition, % at 25.6 µM | TR-FRET ER-beta LBD / SRC1-Cy5 peptide binding; receptor agonist-loaded with 1 µM estradiol;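 active = compounds whose percent inhibition of the receptor-coactivator binding signal exceeds about 50% in the single-dose screen, limit read from the data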
Smad3 FoxH1 inh = inhibitors of human Smad3 transcription factor binding; TR-FRET Smad3/Dy647-FoxH1 peptide binding, europium anti-His; inhibition, % at 25 µM; 0.29% of 88,000 active; AID 630;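 active = compounds that reduce the energy-transfer binding signal between the protein and its labelled peptide by more than half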
ERa coact inh = ER-alpha (human) coactivator binding inhibition; AID 629; inhibition, % at 25.6 µM; 1.7% of 86,000 active; P03372; TR-FRET ER-alpha LBD / SRC-1 peptide, estradiol-bound; in the data active = inhibition above about 50%
Target sequence (P03372 whole entry, looked up, the tested form may be a part): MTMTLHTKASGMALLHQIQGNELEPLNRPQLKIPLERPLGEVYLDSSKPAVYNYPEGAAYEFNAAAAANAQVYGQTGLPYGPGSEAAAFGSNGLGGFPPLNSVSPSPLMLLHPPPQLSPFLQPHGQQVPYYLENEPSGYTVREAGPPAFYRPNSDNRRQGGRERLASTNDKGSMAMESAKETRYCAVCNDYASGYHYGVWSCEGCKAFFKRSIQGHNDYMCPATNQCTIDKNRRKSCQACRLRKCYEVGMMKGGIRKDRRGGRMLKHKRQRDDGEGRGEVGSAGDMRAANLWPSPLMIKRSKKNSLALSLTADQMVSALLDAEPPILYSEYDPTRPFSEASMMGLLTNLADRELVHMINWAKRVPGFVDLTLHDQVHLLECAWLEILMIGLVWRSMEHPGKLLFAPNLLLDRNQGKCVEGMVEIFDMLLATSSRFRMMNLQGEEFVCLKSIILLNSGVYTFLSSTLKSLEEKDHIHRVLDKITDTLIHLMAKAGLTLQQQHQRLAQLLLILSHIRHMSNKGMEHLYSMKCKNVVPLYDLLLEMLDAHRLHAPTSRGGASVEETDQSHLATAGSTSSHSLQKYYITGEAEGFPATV
MT1-MMP txn act = activates MT1-MMP transcription | HT1080 MT1-MMP promoter luciferase reporter, luminescence, overnight; active compounds read high | activation factor at 10 µM | 0.16% of 86,000 active;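 active = activation factor of at least 2 for MT1-MMP transcription at 10 µM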
ERa SRC1 pot = enhances coactivator binding to human estrogen receptor alpha | TR-FRET ERalpha-LBD/SRC-Cy5 coactivator binding, 2 h; 100 = basal binding, no effect | coactivator binding (% of control), % at 25.6 µM | 1.3% of 86,000 active; in the data active = activity above about 200%;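 note: binding measured in presence of low estradiol as agonist stimulus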
MMP13 inh = MMP13 (human) collagenase inhibition | P45452 | MMP-13 fTHP FRET cleavage, Mca fluorescence | inhibition, % at 4 µM | 0.07% of 65,000 active | AID 570;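 active = inhibition above the mean of compound-free control plate wells plus 3 SD, cut at about 14% in these data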
Numbers stand for hits; 0 = inactive; - = not tested or not shown; [ ] = dose if it differs, or a comment. Shown are actives, neighbours in structure and some others; about 3.5% of the full set was active somewhere.

SMILES	ERb SRC1 inh	Smad3 FoxH1 inh	ERa coact inh	MT1-MMP txn act	ERa SRC1 pot	MMP13 inh
CC1CC2(CCCCC2)Nc2c1ccc1ccccc21 (centres undefined)	0	0	0	0	0	-
O=C(Nc1ccon1)c1cc(-c2ccccc2)nc2ccccc12	0	0	0	0	0	0
COc1ccc(C)c2sc(NC(=O)C3=COCCO3)nc12	0	0	92.8[fluorescence artefact?]	-	0	-
O=C1SC(SCc2ccccc2)=N/C1=C\c1ccco1	0	0	0	0	0	0
O=C(CSc1nnc(-c2cccs2)n1-c1cccc(Cl)c1)c1cccc2c1OCCO2	0	0	0	0	259	-
O=C(O)C1Nc2c(O)cccc2C2C=CCC12 (centres undefined)	99[fluorescence artefact?]	0	99[fluorescence artefact?]	0	0	0
Nc1nc(-c2ccccc2Br)cs1	0	0	0	0	0	0
CCCCCNC(=O)C1CC=CCC1C(=O)O (centres undefined)	0	0	0	0	273[fluorescence artefact?]	-
COC(=O)c1[nH]c2ccc(Br)cc2c1NC(=O)CN1CCCc2ccccc21	0	0	0	0	0	-
CCN(C(=O)COC(=O)c1cccnc1SC)C1CCS(=O)(=O)C1 (centres undefined)	0	0	0	0	0	0
O=c1cc(-c2ccccc2Cl)c2c([nH]1)CCC2	57[fluorescence artefact?]	0	0	0	0	0
NCCc1nnc(SCc2c(F)cccc2Cl)o1	0	0	0	0	0	0
COc1ccccc1N1CSC2=C(C#N)C(c3ccc(SC)cc3)CC(=O)N2C1 (centres undefined)	61.1[fluorescence artefact?]	0	63.7[fluorescence artefact?]	0	0	0
Cc1ccc(S(=O)(=O)NCC(=O)OCC(=O)Nc2ncc(Cl)cc2Cl)cc1	0	0	57[fluorescence artefact?]	0	0	0
COc1ccc2nc(-c3ccc(N)cc3)[nH]c2c1	0	0	0	-	0	-
Cn1c2ccccc2c(=O)c2c(=O)n(C3CCCCC3)c(-c3cccs3)nc21	0	0	0	0	436[fluorescence artefact?]	-
COc1ccc(C(=O)CN2C(=O)NC(C)(c3ccccc3)C2=O)cc1OC (centres undefined)	0	0	0	0	0	-
O=C(CN1C(=O)c2ccccc2C1=O)N1CCN(c2nnc(-c3ccccc3)c3ccccc23)CC1	0	0	0	0	220	0
CCOc1cccc2cc(C(=O)Nc3nccs3)c(=O)oc12	-	-	-	-	-	0
C1=C(c2cccc3ccccc23)N2CCN=C2S1	-	-	-	0	-	0
O=C(CSc1nc2cc(Cl)ccc2s1)NC(=O)NCc1ccco1	0	0	57	0	0	0
CCSC(SCC)[C@H](O)[C@@H](O)[C@H](O)[C@H](O)CO	0	0	0	0	775[fluorescence artefact?]	0
COc1cccc(-n2nc(-c3ccnn3-c3ccc(F)cc3)c(=O)n(C)c2=O)c1	74	0	0	0	0	-
O=S1(=O)OC(c2ccc(O)cc2)(c2ccc(O)cc2)c2ccccc21	-	97	-	-	-	-
Cc1cccc(C(OC(=O)c2ccco2)C(=O)NCc2ccccc2)n1 (centres undefined)	74[fluorescence artefact?]	0	68[fluorescence artefact?]	0	0	0
SMILES	ERb SRC1 inh	Smad3 FoxH1 inh	ERa coact inh	MT1-MMP txn act	ERa SRC1 pot	MMP13 inh
COC(=O)c1sc(NC(=O)c2cnccn2)c(C(=O)OC)c1C	0	0	52.5	0	0	0
c1ccc(-c2csc3nnc(SCc4ccc5c(c4)OCCO5)n23)cc1	-	-	-	0	-	0
Cc1nc2sccn2c1-c1nc(C2CC2)c(C(=O)c2ccc3c(c2)NC(=O)CO3)s1	53[fluorescence artefact?]	0	61	0	0	0
O=C1CSC(c2ccccc2F)N1c1cc(Cl)ccc1O (centres undefined)	0	0	0	0	0	0
COC(=O)c1ccccc1NC(=O)CSc1nnc(COc2cccc(OC)c2)n1C	0	0	0	0	0	0
CCCOc1nc2c(c(=O)n(C)c(=O)n2C)n1CC	0	0	0	0	0	0
COc1cc(C)c(S(=O)(=O)Nc2ccccc2F)cc1C	0	0	0	0	0	0
Cn1c(C(=O)NCCCN2CCCCCC2)cc2c(=O)n(C)c3ccccc3c21	0	0	53[fluorescence artefact?]	0	0	0
COc1ccccc1NC(=O)c1cc2n(n1)C(C(F)(F)F)CC(c1ccc3c(c1)OCO3)N2 (centres undefined)	0	0	0	0	0	0

Assay outcomes as filed in PubChem BioAssay.
